Screening data: PubChem, National Center for Advancing Translational Sciences (NCATS)
Tau fibril FP = blocks human tau fibril formation measured by polarization. P10636. K18 P301L tau heparin fibrillization, Alexa594 FP, 6 h. Potency, µM (doses to about 57.7 µM), without a hit: at the top dose activity, negative = inhibition, hits mostly inhibitors. 280,000 tested, 0.39% active. AID 1468; further: nearly all actives have a fitted effect of over 55% in size
Target sequence (P10636 561-689 P618L limits assumed): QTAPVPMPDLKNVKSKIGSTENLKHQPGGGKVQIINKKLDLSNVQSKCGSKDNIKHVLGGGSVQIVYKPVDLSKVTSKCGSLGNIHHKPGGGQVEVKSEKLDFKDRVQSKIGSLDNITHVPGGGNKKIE
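FP of Alexa 594-tau after heparin (20 uM) induction. Substrate: human K18 P301L, 15 uM unlabeled, 0.24 uM labeled. Buffer 100 mM sodium acetate pH 7. 6 hr, 37 C.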
NPSR antagonist = neuropeptide S receptor (human) antagonism, cAMP; CHO-NPSR cells, cAMP TR-FRET, antagonist mode; 220,000 tested, 1% active; Potency, µM (doses to about 38.3 µM), without a hit: at the highest dose activity change, negative = inhibition, hits mostly inhibitors; AID 1461; further: nearly all actives have a fitted effect of over 50% in size
Target sequence (Q6W5P4 whole entry, looked up): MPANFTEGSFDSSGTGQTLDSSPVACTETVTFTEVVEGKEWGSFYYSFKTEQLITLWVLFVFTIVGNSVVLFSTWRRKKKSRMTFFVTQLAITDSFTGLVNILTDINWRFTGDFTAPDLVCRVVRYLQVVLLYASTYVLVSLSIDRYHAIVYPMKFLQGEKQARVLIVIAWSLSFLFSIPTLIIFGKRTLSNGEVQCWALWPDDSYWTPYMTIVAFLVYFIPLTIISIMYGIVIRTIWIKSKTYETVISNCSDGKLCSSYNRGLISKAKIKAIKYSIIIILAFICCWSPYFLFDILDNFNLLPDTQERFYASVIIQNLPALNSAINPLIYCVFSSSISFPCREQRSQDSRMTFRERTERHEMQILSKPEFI
Tau fluor counter = counter-screen for tau fibril formation inhibitors | 280,000 tested, 0.93% active | Potency, µM (top dose mostly 57.7 µM), for the others: top-dose activity change, negative = decrease | tau K18 P301L Alexa594 fluorescence, heparin fibrillization | AID 1463; further: nearly all actives have a fitted effect of over 55% in size
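Human K18 P301L tau (15 uM unlabeled plus 0.24 uM Alexa 594-labeled, final) in 100 mM sodium acetate pH 7 was mixed with compound and 20 uM heparin and incubated 6 hr at 37 C.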
KinaseGlo FLuc = counter-screen: inhibitors of Kinase-Glo firefly luciferase. Q27757. 200,000 tested, 0.28% active. Potency, µM (series often up to 38.3 µM), for inactives: top-dose activity change, negative = inhibition, most hits filed as inhibitors. AID 1379. Kinase-Glo luciferase, ATP luminescence, 8 min; further: nearly all actives have a fitted effect of over 60% in size
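Light output from Kinase-Glo luciferase with luciferin and 10 uM ATP in 50 mM imidazole pH 7.2, KCl, MgCl2, Tween 20, BSA; compound pin-delivered, 8-min ambient incubation, then luminescence read.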
Tau ThT inhib = inhibitors of human tau fibril formation, thioflavin T binding; P10636; recombinant tau K18 P301L (four-repeat tau fragment), heparin-induced fibrillization, ThT fluorescence; Potency, µM (doses to about 57.4 µM), for the others: at the highest dose activity, negative = inhibition, actives largely listed as inhibitors; 270,000 tested, 2.1% active; further: nearly all actives have a fitted effect of over 55% in size
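Heparin-induced fibrillization of the P301L-mutant K18 repeat-domain fragment of human tau was followed by ThT binding in quantitative high-throughput format.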
* marks the source's active call; other numbers are inactive results; [ ] = remark or other dose. An excerpt weighted towards active compounds, which were near 3.3% of everything screened. The call rests on the fitted dose curve; in most records, active means well fitted curve in the direction sought with a large enough effect; inconclusive means small, poorly fitted or top-dose-only effect, or another doubt; inactive means no such curve, though single readings can be large; an effect the other way counts as inactive or inconclusive. On the % scale 0 is the no-effect control and ±100 the full control effect; potency means the concentration at half of the fitted maximal effect.

`Nn1cnnc1N/N=C/c1cc(Br)cc(Br)c1O` gave Tau fibril FP -10%, NPSR antagonist 10%[46.1 µM], Tau fluor counter inconclusive, KinaseGlo FLuc -3% and Tau ThT inhib 14µM*.
CCCN1C(=O)/C(=C/c2ccc3c(c2)OCO3)NC1=S was read as Tau fibril FP 2%, NPSR antagonist -27%, Tau fluor counter -18%, KinaseGlo FLuc 0% and Tau ThT inhib -18%.
For CCc1cc2c(SCC(=O)c3ccccc3)ncnc2s1 the results were Tau fibril FP -6%, NPSR antagonist -28%[46.1 µM], Tau fluor counter -11%, KinaseGlo FLuc -3% and Tau ThT inhib -2%.
Screening COc1cc(O)c2c(=O)cc(-c3ccc(OC)c(-c4c(O)cc(O)c5c(=O)cc(-c6ccc(O)cc6)oc45)c3)oc2c1 returned Tau fibril FP inconclusive, Tau fluor counter inconclusive, KinaseGlo FLuc -8% and Tau ThT inhib -17%.
Screening COc1cc(S(=O)(=O)Nc2ccccc2)ccc1N=Cc1c(C)[nH]n(-c2ccc(C)cc2)c1=O returned Tau fibril FP 0%, NPSR antagonist -22%, Tau fluor counter inconclusive, KinaseGlo FLuc -15% and Tau ThT inhib inconclusive.
For CCc1nc2cccnc2n1-c1ccc(CC(=O)Nc2cccc(C)c2C)cc1 the results were Tau fibril FP 3%, Tau fluor counter 0% and Tau ThT inhib -1%.
For Cc1[nH]c2c(C)cccc2c1CCNC(=O)c1ccc2c(c1[N+](=O)[O-])C(=O)c1ccccc1C2=O the results were Tau fibril FP 6%, NPSR antagonist -20%[46.1 µM], Tau fluor counter 7.9µM*[quencher], KinaseGlo FLuc 0% and Tau ThT inhib inconclusive.
`Cc1cc(/C=C2/C(=O)N(C)C(=S)N2C)c(C)n1C1CC1` gave Tau fibril FP -11%, NPSR antagonist -20%, Tau fluor counter -17%, KinaseGlo FLuc 6% and Tau ThT inhib inconclusive.
`O=C1SC(Cc2ccccc2)C(=O)N1c1ccccc1` (stereo unspecified) gave Tau fibril FP 1%, NPSR antagonist 0%, Tau fluor counter -6% and Tau ThT inhib -8%.
For COc1ccc(N2CCN(c3csc4ccc(Cl)cc4c3=O)CC2)cc1 the results were Tau fibril FP 4%, Tau fluor counter -22% and Tau ThT inhib 6.3µM*.
`O=C(O)CCCCn1c(SCc2cc(=O)n3cc(Cl)ccc3n2)nc2ccsc2c1=O` gave Tau fibril FP -1%, NPSR antagonist -5%, Tau fluor counter -7%, KinaseGlo FLuc 0% and Tau ThT inhib -12%.
`NCCC(=O)O` gave Tau fibril FP -2%, Tau fluor counter 0%, KinaseGlo FLuc -2% and Tau ThT inhib 8%.
`C=CCc1cccc(CNc2nc3ccccc3n2CCC)c1O` gave Tau fibril FP 13%, NPSR antagonist 10µM*, Tau fluor counter 14µM*[quencher], KinaseGlo FLuc -3% and Tau ThT inhib -16%.
For COc1cc(OC)c(C2CC(=O)N3CN(c4ccc(C)cc4)CSC3=C2C#N)cc1OC (stereo unspecified) the results were Tau fibril FP inconclusive, NPSR antagonist -20%[46.1 µM], Tau fluor counter -28%, KinaseGlo FLuc 1% and Tau ThT inhib 28µM*.
`COc1c(Cl)cc(C(=O)Nc2cccc(-c3nc4ccccc4[nH]3)c2)cc1Cl` gave Tau fibril FP 22µM*, Tau fluor counter inconclusive and Tau ThT inhib inconclusive.
N=c1c(-c2nc3ccccc3[nH]2)cc(C(=O)c2cccs2)nn1-c1ccccc1 was read as Tau fibril FP -4%, NPSR antagonist -20%[46.1 µM], Tau fluor counter -4%, KinaseGlo FLuc 17% and Tau ThT inhib -2%.
Screening COCCOC(=O)Cn1nnc2sc(-c3ccccc3)cc2c1=O returned Tau fibril FP 9%, Tau fluor counter -5% and Tau ThT inhib -8%.
For O=C1CCCC(O)=C1N=Nc1ccc2c(c1)OCO2 the results were Tau fibril FP 3%, NPSR antagonist -27%, Tau fluor counter -15%, KinaseGlo FLuc inconclusive and Tau ThT inhib inconclusive.
`C/C(=N\Nc1ccc(S(N)(=O)=O)cc1[N+](=O)[O-])c1ccco1` gave Tau fibril FP -4%, NPSR antagonist -23%, Tau fluor counter inconclusive and Tau ThT inhib 5µM*.
COc1ccc(Cn2c(CCC(=O)Nc3cc(OC)c(OC)c(OC)c3)nc3cccnc32)cc1 was read as Tau fibril FP 9%, Tau fluor counter -27% and Tau ThT inhib -8%.
`CCC(C)n1ncn(-c2ccc(N3CCN(c4ccc(OCC5COC(Cn6cncn6)(c6ccc(Cl)cc6Cl)O5)cc4)CC3)cc2)c1=O` (stereo unspecified) gave Tau fibril FP -7%, NPSR antagonist 53%, Tau fluor counter inconclusive, KinaseGlo FLuc 1%[39.9 µM] and Tau ThT inhib 1.4µM*.
`COc1cc(NS(=O)(=O)c2ccc3c(c2)CC(C)N3C(=O)C2CCC2)cc(OC)c1OC` (stereo unspecified) gave Tau fibril FP 2%, Tau fluor counter -17% and Tau ThT inhib -1%.
`Nc1ccc(N=Nc2ccccc2)c2ccccc12` gave Tau fibril FP inconclusive, NPSR antagonist 4%[7.67 µM], Tau fluor counter 13µM*[quencher] and Tau ThT inhib 7.1µM*.
`Cc1c(C#N)c(O)n(CCO)c(=O)c1N=Nc1ccccc1` gave Tau fibril FP -3%, NPSR antagonist -9%, Tau fluor counter -7% and Tau ThT inhib 13µM*.
For Cc1ccc(N=Nc2[nH]c3ccccc3c2O)cc1 the results were Tau fibril FP -11%, NPSR antagonist 14%, Tau fluor counter 2%, KinaseGlo FLuc -5% and Tau ThT inhib 7%.
For COc1ccc(C(=O)C2CCCN(C(=O)CCc3ccccn3)C2)c(C)c1 (stereo unspecified) the results were Tau fibril FP 1%, NPSR antagonist -12%, Tau fluor counter -7%, KinaseGlo FLuc 4% and Tau ThT inhib -5%.
CC(=O)c1cc(NC(=O)c2cccc(C(F)(F)F)c2)c(=O)oc1C was read as Tau fibril FP 35µM*, NPSR antagonist -22%, Tau fluor counter -28%, KinaseGlo FLuc -4% and Tau ThT inhib 25µM*.
For COc1ccc(/C=C2\SC(=O)N(CC(=O)NCCC(C)C)C2=O)cc1OC the results were Tau fibril FP -7%, NPSR antagonist 8%[7.67 µM], Tau fluor counter -8% and Tau ThT inhib -6%.
`O=C(CN1CCCCC1)Nc1c2c(nc3ccccc13)N(c1ccccc1)CC2` gave Tau fibril FP 7%, NPSR antagonist 7.9µM*, Tau fluor counter -8%, KinaseGlo FLuc 2% and Tau ThT inhib -6%.
CSc1nncc(/C(C)=N\Nc2ccccc2)n1 was read as Tau fibril FP -3%, NPSR antagonist -22%[46.1 µM], Tau fluor counter -8%, KinaseGlo FLuc 4% and Tau ThT inhib 2.8µM*.
